Screens deposited in PubChem by several laboratories.
EP2 antag: blocks the human prostaglandin E2 receptor EP2; 0.52% of 260,000 active; P43116; AID 1422; inhibition, % at 25 µM; C6 glioma cells expressing human EP2, cAMP TR-FRET; cells stimulated with saturating PGE2;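 active = percent inhibition above 40 after rounding to a whole number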;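 also: rat C6 glioma host cells with rolipram phosphodiesterase inhibitor present; the protocol text gives 20 µM as final concentration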
eIF4E-4G inh: eIF4E/eIF4G interaction inhibition in translation initiation; 0.37% of 220,000 active; AID 782; TR-FRET eIF4E-eIF4GI(517-606) binding, 2 h; inhibition, % at 21.7 µM; P63073+Q04637;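 active = inhibition above about 30%, limit read from the data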;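 also: 0% = full FRET control wells and 100% = background wells lacking eIF4GI fragment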
Target sequence (P63073 whole entry, looked up, the tested form may be a part): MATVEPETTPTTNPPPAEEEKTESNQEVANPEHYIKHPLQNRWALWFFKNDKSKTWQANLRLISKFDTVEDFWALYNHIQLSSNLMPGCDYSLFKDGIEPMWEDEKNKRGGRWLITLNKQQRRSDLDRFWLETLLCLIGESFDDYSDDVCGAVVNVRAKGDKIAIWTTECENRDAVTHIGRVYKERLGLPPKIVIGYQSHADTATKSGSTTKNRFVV
Target sequence (Q04637 whole entry, looked up, the tested form may be a part): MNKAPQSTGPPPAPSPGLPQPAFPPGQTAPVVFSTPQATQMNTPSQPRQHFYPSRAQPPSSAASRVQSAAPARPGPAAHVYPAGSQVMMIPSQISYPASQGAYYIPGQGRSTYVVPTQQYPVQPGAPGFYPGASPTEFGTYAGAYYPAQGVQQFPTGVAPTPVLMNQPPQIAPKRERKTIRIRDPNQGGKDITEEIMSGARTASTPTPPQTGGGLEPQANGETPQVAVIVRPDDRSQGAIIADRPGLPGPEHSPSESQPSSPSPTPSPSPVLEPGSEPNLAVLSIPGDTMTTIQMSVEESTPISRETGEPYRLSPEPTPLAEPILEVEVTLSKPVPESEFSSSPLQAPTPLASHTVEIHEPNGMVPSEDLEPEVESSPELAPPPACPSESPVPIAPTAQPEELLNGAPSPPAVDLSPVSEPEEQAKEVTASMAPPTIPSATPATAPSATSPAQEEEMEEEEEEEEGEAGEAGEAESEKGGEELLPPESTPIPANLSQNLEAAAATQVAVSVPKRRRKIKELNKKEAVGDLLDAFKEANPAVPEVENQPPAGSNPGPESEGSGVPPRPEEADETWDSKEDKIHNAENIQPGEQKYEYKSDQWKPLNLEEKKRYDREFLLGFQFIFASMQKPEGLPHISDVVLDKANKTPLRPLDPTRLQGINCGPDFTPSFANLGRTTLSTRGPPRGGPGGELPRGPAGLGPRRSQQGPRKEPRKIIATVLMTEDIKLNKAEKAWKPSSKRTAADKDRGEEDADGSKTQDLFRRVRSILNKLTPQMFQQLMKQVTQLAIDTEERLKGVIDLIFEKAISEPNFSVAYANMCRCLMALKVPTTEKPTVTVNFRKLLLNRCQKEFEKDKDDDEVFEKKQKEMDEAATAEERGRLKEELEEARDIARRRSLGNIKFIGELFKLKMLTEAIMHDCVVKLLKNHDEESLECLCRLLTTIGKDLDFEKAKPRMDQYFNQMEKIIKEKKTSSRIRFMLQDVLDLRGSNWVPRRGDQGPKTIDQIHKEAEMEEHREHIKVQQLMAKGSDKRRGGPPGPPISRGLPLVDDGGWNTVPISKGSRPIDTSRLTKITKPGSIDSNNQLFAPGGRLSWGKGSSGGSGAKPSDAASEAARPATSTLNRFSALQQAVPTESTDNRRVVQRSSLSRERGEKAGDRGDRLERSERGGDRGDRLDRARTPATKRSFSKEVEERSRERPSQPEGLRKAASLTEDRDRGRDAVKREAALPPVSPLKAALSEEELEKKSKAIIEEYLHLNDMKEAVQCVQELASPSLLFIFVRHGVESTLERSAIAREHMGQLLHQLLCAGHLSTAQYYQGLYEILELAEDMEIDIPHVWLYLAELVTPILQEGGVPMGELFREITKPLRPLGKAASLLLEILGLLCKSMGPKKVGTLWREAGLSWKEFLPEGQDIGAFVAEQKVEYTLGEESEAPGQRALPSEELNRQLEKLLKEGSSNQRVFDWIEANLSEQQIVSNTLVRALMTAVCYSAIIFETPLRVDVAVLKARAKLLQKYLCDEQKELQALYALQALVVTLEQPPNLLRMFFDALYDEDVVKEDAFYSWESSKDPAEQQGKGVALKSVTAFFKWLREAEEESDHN
PERK inhibitor: inhibitors of human PERK kinase; inhibition, % at 5.6 µM; CHO PERK-DD fusion, SEAP luminescence translation reporter; 0.17% of 220,000 active;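 active = inhibition above the mean inhibition of all tested compounds plus 3 SD, set separately per screening campaign, cut at about 2.9% in these data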;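 also: PERK kinase domain activated by AP20187 dimerizer at 100 nM; 0% = DMSO with dimerizer and 100% = rapamycin at 8.4 µM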
EP2 modulator: modulators of human EP2 prostaglandin E2 receptor; EP2-expressing cells, cAMP HTRF FRET, PGE2 co-stimulation; induction, % at 25 µM; 0.83% of 260,000 active;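 active = compounds whose cAMP rise, as percent of the full-agonist control response, exceeds 60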;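 also: rat C6 glioma line stably carrying human EP2 under a CMV promoter; the protocol text gives 20 µM as final concentration; 100% = response of wells given 1 µM PGE2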
An asterisk follows results filed as active; x = no result shown; + = active, no number; ! = repeats disagree; [ ] = remark or other dose. Hits are enriched below; roughly 1.8% of the tested compounds scored in any of these assays.

SMILES | EP2 antag | eIF4E-4G inh | PERK inhibitor | EP2 modulator
CCc1nnc(NC(=O)CSc2nc(C(C)C)nc3sc4c(c23)CCCC4)s1 | 10 | x | x | 12
COc1ccc2cc(CN(Cc3ccc4c(c3)OCO4)Cc3nnnn3C(C)(C)C)c(=O)[nH]c2c1 | 9 | x | x | -10
COc1cc(/C=C2/C(=O)NN(c3cccc(C)c3)C2=O)ccc1OC(=O)c1ccco1 | 41* | 5 | 1 | -22
COc1ccc(O)c(/C=C(\C#N)C(=O)Nc2cccnc2)c1 | 9 | 37* | 0 | -9
CC(=O)Nc1ccc(NC(=O)CSc2nnc(COc3ccc(C)cc3)n2C)cc1 | 7 | x | x | 27
COc1ccc(CNC(=O)Cn2nc(-c3ccco3)cc(N)c2=O)cc1 | 3 | x | x | -21
CC(=O)c1cccc(NC(=S)NC(=O)c2ccccc2)c1 | 18 | -2 | 0 | -26
Cc1ccc(C(=O)n2c3ccccc3c3ccccc32)cc1 | 14 | 3 | 0 | 64*
CCc1n[nH]c(=S)n1/N=C/c1cc(Br)c(O)c(OC)c1 | 14 | -5 | 1 | 17
O=C1Nc2ccccc2C(=O)C1(Cl)Cc1ccccc1 (centres undefined) | 112* | 38* | 0 | -19
C=CCNC(=O)c1onc(CSc2ccc(F)c(F)c2)c1C(=O)O | 12 | 4 | 3.1* | 1
O=C(O)CSc1ncnc2scc(-c3ccc(Br)cc3)c12 | 8 | -2 | 3.6* | 10
N#Cc1cc(-c2ccccc2)nn1-c1ccccc1 | 16 | 66*[fluorescence artefact?] | 1 | -10
Cc1ccc(NC(=S)N(Cc2ccco2)Cc2cc3c(C)ccc(C)c3[nH]c2=O)c(C)c1 | 10 | x | x | 18
C[C@H](Oc1ccc(Oc2cnc3ccc(Cl)cc3n2)cc1)C(=O)O | 46* | x | x | 9
Cc1cc(C)cc(NC(=O)c2ccccc2CC[N+](=O)[O-])c1 | 9 | 76* | -1 | 0
Cc1cc(C)n(C(=O)CNC(=O)Cc2ccccc2)n1 | 8 | 6 | 0 | -95
O=C1ON=C(c2ccc(Cl)cc2)/C1=C/c1ccc(O)cc1 | 53* | 4 | 0 | -65
Cc1ccc(C(=O)Nc2cc(Cl)ccc2N2CCCCC2)s1 | 12 | 10 | 0 | 62*
C/C(N)=C(/C#N)C(=O)COC(=O)c1ccccc1Cc1ccccc1 | 8 | 1 | 0 | 63*
CN(C)c1ccc2nc3ccc(=[N+](C)C)cc-3sc2c1 | + | -36 | 2 | -223
CC1(C)Cc2ccccc2-c2[nH][nH]c(=O)c21 | 5 | x | x | -49
CC[C@H](Cn1ncc2ccccc2c1=O)NC(=O)C(C)(C)c1ccc(Cl)cc1 | x | x | x | 9
Cc1nc(-n2nnc3ccccc32)c2c3c(sc2n1)CCCC3 | 0 | 1 | -1 | 61*
CC(C)(C)NCC(O)c1ccc(O)c(CO)c1 (centres undefined) | 14 | x | x | 78*!
SMILES | EP2 antag | eIF4E-4G inh | PERK inhibitor | EP2 modulator
CCOC(=O)c1cnc(SC)nc1Nc1cccc2ccccc12 | 6 | -2 | 1 | 62*
O=C(CSc1nnc2scc(-c3ccc(Cl)cc3)n12)NC1CCCCC1 | 12 | x | x | -15
CC1=CC(=C2N=C(c3ccccc3)OC2=O)C=C(C)O1 | 3 | x | 2.9* | 20
CC1Oc2ccc(S(=O)(=O)N3CCCC(CO)C3)cc2NC1=O (centres undefined) | 5 | x | x | -34
CC(NC(=O)Cc1ccccc1)C1COc2ccccc2O1 (centres undefined) | 3 | 0 | 3.1* | -30
COc1ccccc1NC(=O)CSc1nnc(-c2ccoc2C)n1Cc1ccco1 | 15 | x | x | -23
S=C(NCCCN1CCOCC1)NC1CCCC1 | 93* | 0 | 0 | 3
Cn1c(=O)n(Cc2ccccc2F)c2ccccc21 | 8 | -3 | 0 | 30
O=C(CSc1nccc(=O)[nH]1)Nc1ccccc1Br | 9 | x | x | -5
C/C=C/C(=O)N1c2ccccc2C(C)=CC1(C)C | 9 | 3 | 0 | 61*!
CC(=O)c1nnn(-c2c(F)cccc2F)c1C | 10 | 3 | 3.1* | 16
CC(C)(C)NCC(O)c1cc(O)cc(O)c1 (centres undefined) | 17 | -1 | 0 | 47
CN1C(=O)/C(=C\C(=O)c2cccs2)c2ccccc21 | 60* | 1 | 1 | -30
O=C1NC(=O)N(c2ccc3c(c2)OCO3)C(=O)/C1=C/c1ccc(O)c(Cl)c1 | 12 | x | x | -16
CCC(c1nnnn1C1CCCC1)N(Cc1ccccc1)Cc1cc2cccc(C)c2[nH]c1=O (centres undefined) | 25 | x | x | 64*
COc1ccc(C(=O)CSc2nnc(-c3ccc(OC)c(OC)c3)o2)cc1 | 59* | x | x | -170
O=c1c2ccccc2nc2n1-c1ccccc1CCC2 | 2 | 2 | 0 | 21
CCCN1C[C@H](NC(=O)C2CC=CCC2)[C@@H](c2ccc(OC)cc2)C1 (some centres undefined) | 6 | x | x | 8
Cc1sc2ncn3c(SCC(=O)Nc4ccccc4-c4ccccc4)nnc3c2c1C | 17 | x | x | 67*
Cc1ccc(N(Cc2ccc([N+](=O)[O-])cc2)C(=O)c2ccco2)cc1C | 5 | 25 | -1 | 63*
Cc1cc(C)nc(NS(=O)(=O)c2ccc(NC(=O)CSc3nc(-c4ccccc4)c(C#N)c(=O)[nH]3)cc2)n1 | 24 | 0 | 1 | 62*
CCC(CC)c1nnc(NC(=O)CCCOc2ccccc2)s1 | 9 | x | x | 62*
Cn1ccnc1Sc1nc(Nc2cccc(Cl)c2)nc(N2CCOCC2)n1 | 7 | 6 | -2 | 61*
COc1ccc(Cc2c(O)nc(SCC(=O)Nc3cccc(OC)c3)[nH]c2=O)cc1 | 14 | x | x | -8
Cc1cc(C2(c3ccc(O)c(C)c3)C(=O)Nc3ccccc32)ccc1O | 6 | 0 | 1 | 61*
SMILES | EP2 antag | eIF4E-4G inh | PERK inhibitor | EP2 modulator
Cc1cc(C)nc(N2CC=C[C@@H]2C(=O)NCc2ccc3c(c2)OCO3)n1 | 6 | x | x | -23
COc1ccc(C(=O)Nc2cccc(C)n2)cc1 | 5 | x | x | -61
CCc1ccc2[nH]c(=O)c(CN(Cc3ccccc3OC)C(C)=O)cc2c1 | 13 | x | x | -81
O=C(CSc1ccsc1[N+](=O)[O-])Nc1cc(F)ccc1F | 6 | 50* | 0 | -41
C=CCn1c(-c2ccccc2)ccc(C#N)c1=O | 4 | 11 | 0 | 64*
CCSc1nc2sc3c(c2c(=O)n1C)CCCC3 | 7 | x | x | 61*
Cc1cc(Nc2ccc(N=Nc3ccc(O)c4ncccc34)cc2)nc(C)n1 | 45* | x | x | 17
O=c1oc2cc(O)c(Cl)cc2c2ccccc12 | 29 | 5 | 1 | 61*
COc1ccc(OCCCC(=O)Nc2cccc(SC)c2)cc1 | 5 | 1 | 1 | -7
CN1CCN(CCCNC(=O)c2ccc(/C=C3\Sc4ccccc4N(Cc4ccccc4F)C3=O)cc2)CC1 | 88* | 31* | 0 | -45
NS(=O)(=O)c1ccc(NC(=O)c2ccc3nccnc3c2)cc1 | 4 | 94* | 1 | -1
Cc1nnc2c(=O)[nH]c3ccccc3n12 | 6 | x | x | 7
